In PubChem BioAssay AID893 (National Center for Advancing Translational Sciences (NCATS), 2007):
Screen size: about 75,000 compounds; about 5,700 (7.6%) were called active. Inconclusive results (about 7%) are left out. The list comes from a sample in which actives are over-represented; it also holds similar structures and randomly drawn compounds. A number with no mark means an inactive call. The call rests on the fitted dose curve; in most records, active means well fitted inhibition curve with a large enough effect; inconclusive means small, poorly fitted or top-dose-only effect; inactive means no such curve, though single readings can be large or run the other way.

Target: 3-hydroxyacyl-CoA dehydrogenase type-2 (Homo sapiens) (UniProt Q99714)
Assay: qHTS Assay for Inhibitors of HSD17B4, hydroxysteroid (17-beta) dehydrogenase 4;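 further: the protocol describes HADH2 (HSD17B10) and not the HSD17B4 of the title; nearly all actives have a fitted effect of over 70% in size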
Settings: recombinant HSD17B10, NADH fluorescence kinetic; series mostly up to 57.1 µM; activity change, negative = inhibition: at the top concentration
Outline: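 20 nM HADH2, pH 9.0 Tris/Tween; cpd preinc 15 min RT; start w/ 1 mM NAD+ + 90 uM b-hydroxybutyryl-CoA; kinetic fluor ex360/em450 q30s x 4 min; delta last-first.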
On the % scale 0 is the no-effect control and ±100 the full control effect; potency means the concentration at half of the fitted maximal effect.

Row | Compound | activity change, negative = inhibition | Potency
1 | CCOC(=O)c1cnc2sccn2c1=O | – | 25.1 µM (active)
2 | CCOC(=O)N1CCN(C(=O)c2cc3c(-c4ccc(Cl)cc4)nn(C)c3s2)CC1 | 5.07% | –
3 | N#CC1=C(N)Oc2cc(O)ccc2C1C1CCCCC1 (stereo unspecified) | -8.01% | –
4 | c1csc(-c2nc(-c3ccncc3)no2)c1 | 6.88% | –
5 | CCOC(=O)c1ccc(N2C(=O)CC(N3CC(C)OC(C)C3)C2=O)cc1 (stereo unspecified) | -27.9% | –
6 | COC(=O)CNS(=O)(=O)c1ccc(Cc2ccc(S(=O)(=O)NCC(=O)OC)cc2)cc1 | 3.44% | –
7 | CC(C)C1N=C2c3ccccc3N=C(SCC(=O)c3ccc(O)c(O)c3)N2C1=O (stereo unspecified) | 14.8% | –
8 | CN(C)c1ncc2nc(-c3ccc(F)cc3)c(=O)n(Cc3ccc(F)cc3)c2n1 | – | 3.98 µM (active)
9 | O=C(Nc1cccc(F)c1)N1CC2(CCN(C(=O)c3cnccn3)CC2)C1 | -2.14% | –
10 | Cc1ccccc1CSc1nnc(-c2ccccn2)n1N | 4.98% | –
11 | O=C(COC(=O)c1ccccc1C(=O)c1ccccc1)c1ccco1 | 7.35% | –
12 | CC(=O)Oc1c2c(c3c(c1CC=C(C)C)O[C@@]14C(=CC5CC1C(C)(C)OC4(C/C=C(\C)C(=O)O)C5=O)C3=O)OC(C)(CCC=C(C)C)C=C2 (stereo partly specified) | – | 20 µM (active)
13 | O=C(O)c1c(Br)c(Br)c(Br)c(Br)c1C1c2ccc(O)cc2Oc2cc(O)ccc21 | – | 0.794 µM (active)
14 | O=C(c1cc(C(F)(F)F)cc(C(F)(F)F)c1)N1CCC2(CCCN(c3ccccn3)C2)CC1 | -20.2% | –
15 | CN1CCN(S(=O)(=O)c2ccc(NC(=O)C3CCCO3)cc2)CC1 (stereo unspecified) | 10.7% | –
16 | COC(=O)C(C(=O)OC)[C@@H]1CCCC(=O)C1 | 8.89% [at 11.4 µM] | –
17 | COCCNC(=O)C(c1ccc(C)o1)N(Cc1cccs1)C(=O)c1snc(C(N)=O)c1N (stereo unspecified) | – | 25.1 µM (active)
18 | COc1cc(C(O)c2nc3ccccc3n2C)cc(OC)c1OC (stereo unspecified) | 9.03% | –
19 | CC(=O)OCC(=O)[C@@]1(O)CCC2C3CCC4=CC(=O)CC[C@]4(C)C3C(=O)C[C@]21C (stereo partly specified) | -6.18% | –
20 | Cc1ccn2cc(C(=O)NC3CCN(Cc4ccccc4)CC3)nc2c1 | – | 31.6 µM (active)
21 | Cc1ccc(SCCN2C(=O)NC(C)(C)C2=O)cc1 | 5.53% | –
22 | CC1OC2C(OC1C)N(S(C)(=O)=O)CCN2S(C)(=O)=O (stereo unspecified) | -1.39% | –

Row | Compound | activity change, negative = inhibition | Potency
23 | CCOC(=O)c1sc(NC(=O)CSc2ncccn2)c(C#N)c1C | 3.84% | –
24 | COCCn1c(C)cc(C(=O)CSc2ncnc3sc4c(c23)CCC4)c1C | -17.9% | –
25 | CCn1c(COc2ccccc2)nnc1SCC(=O)Nc1ccc2c(c1)OCCO2 | 6.16% | –
26 | CCN1C(=O)CS/C1=N\c1nccs1 | 0.908% | –
27 | CSc1ccc(Cl)c(C(=O)OCC(=O)N2CC(C)OC(C)C2)c1 (stereo unspecified) | -18.8% | –
28 | COCC(=O)Nc1nnc(COc2ccccc2)s1 | -1.86% | –
29 | Cc1ccc(C)n1C(Cc1ccccc1)C(=O)O (stereo unspecified) | – | 10 µM (active)
30 | COc1ccc(S(=O)(=O)N2CCN(C(=O)c3cccs3)CC2)cc1OC | – | 3.98 µM (active)
31 | CCCCn1c(CN2CCN(CCO)CC2)nc2ccccc21 | 14.8% | –
32 | CCC(c1nnnn1Cc1ccccc1)N(Cc1cc2cc(OC)ccc2[nH]c1=O)CC1CCCO1 (stereo unspecified) | -14.7% | –
33 | CCOc1ccccc1NC(=O)C1CCC(CNc2c(N3CCOCC3)c(=O)c2=O)CC1 (stereo unspecified) | -4.03% | –
34 | COCCn1c(-c2ccc(OC)c(OC)c2)nc2ccccc21 | – | 25.1 µM (active)
35 | CC[C@@H]1Cc2cc(O)ccc2C2=C1c1ccc(O)cc1C[C@H]2CC | – | 25.1 µM (active)
36 | CCSc1nc(C)nc2c1oc1ccccc12 | -23.1% | –
37 | CCn1cc(C(=O)NC2CCCCCC2)c(=O)c2cc(S(=O)(=O)N3CCCCC3)ccc21 | -5.45% | –
38 | CN1CCN(Cc2nc3c(c(=O)n(C)c(=O)n3C)n2Cc2cccc3ccccc23)CC1 | 2.52% | –
39 | COc1ccc(CN(C(=O)c2cccs2)c2nccs2)cc1OC | 1.4% | –
40 | C/C(CCN1CCCCc2nc(C)c(C)cc21)=N\O[C@@H](C)c1cn([C@@H]2COC[C@@H]2O)nn1 | 0.914% [at 11.4 µM] | –
41 | CCCCN(CC)C(=O)CN(C)S(=O)(=O)c1cccc2nsnc12 | 4.56% | –
42 | c1ccc2cc(OCCN3CCCC3)ccc2c1 | 1.12% | –
43 | Cc1ccc(C(=O)NCCNS(=O)(=O)c2ccccc2)cc1 | 7.56% | –
44 | Cc1cc(C)n(-c2nc(SCC(=O)N3CCCC3)c3c4c(sc3n2)CCCC4)n1 | 4.86% | –

Row | Compound | activity change, negative = inhibition | Potency
45 | Cc1ccc(-n2ncc3c2ncn2nc(-c4ccco4)nc32)c(C)c1 | – | 25.1 µM (active)
46 | ON=C1/C(=N\O)CC2(C/C1=N/O)OCCO2 | 5.01% | –
47 | CCN(CC)C(=O)CSc1nnc(-c2cccc(OC)c2)o1 | 10.4% | –
48 | CO[C@H]1COC(=O)[C@@H](OCc2ccccc2)/C=C\[C@H](C)[C@@H](OC)COC(=O)[C@H](OCc2ccccc2)/C=C\[C@@H]1C | -0.999% [at 11.4 µM] | –
49 | C=CCOC(=O)COCCC(C)C | 4.39% | –
50 | Cc1ccc(S(=O)(=O)N2CCC(C(=O)OCC(=O)N3CC(=O)Nc4ccccc43)CC2)cc1 | 9.91% | –
51 | Cc1ccc(CCn2c3c(c4ccccc42)CN(C)CC3)cn1 | -4.43% | –
52 | COc1cc2[nH]c(=O)n(CCC(=O)NC3CCN(Cc4ccccc4)CC3)c(=O)c2cc1OC | -23.8% | –
53 | CN1CC(=O)N=C1N | – | inactive
54 | FC(F)(F)c1cc(-c2ccco2)nc(N2CCOCC2)n1 | -6.73% | –
55 | COC(=O)c1c(NC(=O)c2cccs2)sc2c1CCCC2 | – | 31.6 µM (active)
56 | CNC(=O)C1(C)C=CC2(CCCCC2)N1C(C)=O (stereo unspecified) | 5.61% | –
57 | Cc1nc(-c2ccc(NC(=O)c3cccs3)cc2)cs1 | – | 25.1 µM (active)
58 | CCc1c(O)nc(SCC(=O)N2CCCCC2)n(-c2ccccc2C)c1=O | 7.14% | –
59 | CCOC(=O)CSc1nnc(CNc2nc(-c3ccccc3)cs2)n1C | -8.89% | –
60 | CCOc1ccc(CCNC(=O)C2CCN(c3ccc(N4CCOCC4)nn3)CC2)cc1OCC | – | 25.1 µM (active)
61 | C#CCCCCCCCCCCCCCCCC(=O)O | – | 15.8 µM (active)
62 | C=C(C)Cn1c(N2CCN(CC)CC2)nc2c1c(=O)[nH]c(=O)n2C | 1.14% | –
63 | C=CC(=C)CCC=C(C)C | -4.3% | –
64 | CCCC(=O)Nc1cccc(-c2cn3ccsc3n2)c1 | 11.3% | –
65 | CCCCn1nnnc1NCc1cc(OC)c(OC)c(OC)c1 | 13.8% | –
66 | CCC(=O)c1ccc(OCC(O)CN2CC(C)OC(C)C2)cc1 (stereo unspecified) | 0.889% | –

Row | Compound | activity change, negative = inhibition | Potency
67 | Nc1cc(=O)nc(SCc2ccccc2)n1Cc1ccco1 | -1.73% | –
68 | CCOC(=O)c1ccc(N2C(=O)CC(Sc3nc(O)c(CC)c(=O)[nH]3)C2=O)cc1 (stereo unspecified) | -10.9% | –
69 | CO[C@H]1COC(=O)C/C=C\[C@H](C)COC(=O)[C@@H](OCc2ccccc2)/C=C\[C@@H]1C | -3.84% [at 11.4 µM] | –
70 | COc1ccc(-c2noc(COc3ccc(Cl)c(C)c3)n2)cc1 | -1.03% | –
71 | Cc1nnc(SCC(=O)Nn2cnnc2)s1 | 2.74% | –
72 | CC(=O)OCC(COC(C)=O)OC(C)=O | 3.21% | –
73 | CC1CCN(c2oc(-c3ccccc3F)nc2C#N)CC1 | – | 31.6 µM (active)
74 | CCCCc1c(O)nc2n(c1=O)CCS2 | 13.8% | –
75 | Oc1ccc2c(c1)OCC1c3cc4c(cc3OC21)OCO4 (stereo unspecified) | -0.88% | –
76 | CC(C)(C)OC(=O)c1c(N)n(CCCN2CCCC2=O)c2nc3ccccc3nc12 | – | 25.1 µM (active)
77 | COc1ccccc1-c1nnc(SCC(=O)Nc2ccccc2)o1 | -19.6% | –
78 | CCCCOC(=O)c1ccc(N2C(=O)CC(N3CCN(C/C=C/c4ccccc4)CC3)C2=O)cc1 (stereo unspecified) | -3.57% | –
79 | CCOC(=O)c1cc(C)sc1NC(=O)C1CCC1 | -15.9% | –
80 | O=C(c1ccc(F)cc1)C1CCN(CCCCc2ccccc2)CC1 | -9.73% | –
81 | COc1ccc(Cl)cc1NC(=O)c1oc(C)nc1C | -17.1% | –
82 | FC(F)(F)c1ccc(CN2C[C@@H]3C(c4ccccc4)C4(c5ccccc5)CC3(C4)[C@H]2c2ccccc2)cc1 (stereo partly specified) | -1.19% | –
83 | CC1(C)CC(=O)C=C(NCCCN2CCCC2=O)C1 | 3.81% | –
84 | CCOC(=O)c1c(NC(=O)c2ccc(Br)o2)sc2c1CCCC2 | – | 25.1 µM (active)
85 | OC(COc1cccc(OCC(O)CN2CCCC2)c1)CN1CCCC1 (stereo unspecified) | 8.82% | –
86 | COc1cc(C2C(C(=O)Nc3ccccc3OC)=C(C)Nc3ncnn32)ccc1O (stereo unspecified) | 4.6% | –
87 | COc1ccc(-c2nc(CS(=O)CC(=O)NCc3ccccn3)c(C)o2)cc1 (stereo unspecified) | -29.4% | –
88 | O=c1c(-c2ccc(F)c(F)c2)nc2cncnc2n1-c1ccccc1 | -28% | –

Row | Compound | activity change, negative = inhibition | Potency
89 | CNC(=O)c1ccc2nc(NC(C)=O)sc2c1 | 0.612% | –
90 | Cc1nc2nc(COc3ccccc3)[nH]n2c(=O)c1Cc1ccccc1 | 1.44% | –
91 | CC(=O)OCC(=O)C1CCC2C3CCC4=CC(=O)CC[C@@]4(C)C3CC[C@]12C (stereo partly specified) | 2.78% | –
92 | O=c1c2[nH]c3ccc(Cl)cc3c2ncn1Cc1ccccn1 | -4.52% | –
93 | CCOc1ccc2nc(NC(=O)CSc3nc4c(c(=O)n(C)c(=O)n4C)n3CC)sc2c1 | -2.72% | –
94 | CCOC(=O)N1CCN(C(=O)C2CC(c3ccc(F)cc3)=NO2)CC1 (stereo unspecified) | 3.44% | –
95 | O=C(c1ccc(O)cc1)c1ccc(C(=O)O)c(C(=O)O)c1 | – | inactive
96 | O=C(O)C1CCN(S(=O)(=O)N2CCOCC2)CC1 | 12.1% | –
97 | CCS(=O)(=O)N1CCCC(C(=O)NCc2ccc(C)cc2)C1 (stereo unspecified) | 3.03% | –
98 | COc1ccc(/C=C/NC(=O)c2ccc(OC)cc2)cc1 | 7.09% [at 11.4 µM] | –
99 | C=CCc1cccc2cc(C(=O)OCC)c(=O)oc12 | – | 31.6 µM (active)
100 | O=C(O)C1CCN(c2ncnc3ccc(-c4ccccc4C(F)(F)F)cc23)CC1 | -0.266% | –
101 | CCn1ncc(Br)c1C(=O)Nc1cc(C)ccc1F | 7.14% | –
102 | Cc1cc2nc3c(=O)[nH]c(=O)nc-3n(C[C@H](O)[C@H](O)[C@H](O)CO)c2cc1C | – | 15.8 µM (active)
103 | NC(=O)CSC1=Nc2ccccc2C2=NC(CCC(=O)NCc3ccc(F)cc3)C(=O)N12 (stereo unspecified) | – | 31.6 µM (active)
104 | CCCc1nc2c(C)cc(-c3nc4ccccc4n3C)cc2n1Cc1ccc(-c2ccccc2C(=O)O)cc1 | – | 31.6 µM (active)
105 | CC(Nc1nc(N2CCCC2)nc2ccccc12)c1ccccc1 (stereo unspecified) | – | 31.6 µM (active)
106 | O=C(CC1NCCNC1=O)Nc1ccc(Oc2ccccc2)cc1 (stereo unspecified) | 0.426% | –
